Data: PubChem BioAssay (NCI)
This is part of a sample that, as a whole, favours compounds with a hit. Of some 79,000 tested, about 15% had one in any assay. Rule as the data show it: active = growth inhibition above about 70%; inactive = the rest.

Legend:
[1] = NCI Yeast Anticancer Drug Screen. Data for the rad50 strain (AID 155);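 also: 0% = growth of vehicle-only cultures of the same strain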; conditions: S. cerevisiae rad50 strain growth inhibition; at 50.0 µM; active compounds read high
Procedure, shortened: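 Yeast carrying a defined DNA repair defect were exposed to test compounds, and growth was compared with vehicle-treated controls to give percent inhibition.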

[2] = NCI Yeast Anticancer Drug Screen. Data for the mec2-1 strain (AID 157); conditions: S. cerevisiae mec2-1 strain, at 50.0 µM, active compounds read high
Procedure, shortened: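 Strain: mec2-1 (DNA repair/cell cycle alteration). Compound exposure, then growth measured; inhibition expressed relative to vehicle.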

[3] = NCI Yeast Anticancer Drug Screen. Data for the sgs1 mgt1 strain (AID 161);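 also: 0% = growth of cultures given vehicle only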; conditions: S. cerevisiae sgs1 mgt1 strain, at 50.0 µM, active compounds read high
Procedure, shortened: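 Mutant yeast exposed to compound; growth scored against vehicle-only wells.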

[4] = NCI Yeast Anticancer Drug Screen. Data for the cln2 rad14 strain (AID 165);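 also: 0% = growth equal to vehicle treated cultures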; conditions: S. cerevisiae cln2 rad14 strain, at 50.0 µM, active compounds read high
Procedure, shortened: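 Compounds are applied to the cln2 rad14 yeast strain, and growth is then compared with that of vehicle-treated cultures to give inhibition.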

[5] = NCI Yeast Anticancer Drug Screen. Data for the bub3 strain (AID 167); conditions: S. cerevisiae bub3 mutant strain, at 50.0 µM, active compounds read high
Procedure, shortened: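 Compounds were applied to a genetically altered yeast strain carrying a cell-cycle control defect. Growth inhibition was scored against vehicle-treated controls.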

[6] = NCI Yeast Anticancer Drug Screen. Data for the mlh1 rad18 strain (AID 175); conditions: S. cerevisiae mlh1 rad18 strain growth inhibition; at 50.0 µM; active compounds read high
Procedure, shortened: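 Read-out is yeast growth inhibition, calculated against vehicle-only controls. The compound was applied to a strain engineered with DNA damage repair alterations.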

Measured: growth inhibition

COc1cc(C)c(OC)c(C/C=C(\C)CC2=C(CC(C)(C)O)C(=O)[C@]3(C)CCC[C@]3(C)C2)c1
inactive: [1] 33.6% | [2] 25.8% | [3] 13.7% | [4] 4.35% | [5] 16.5% | [6] 12.4%

Cc1cc(S(=O)(=O)Nc2n[nH]c(-c3ccc(Cl)cc3)n2)c(SSc2cc(Cl)c(C)cc2S(=O)(=O)Nc2n[nH]c(-c3ccc(Cl)cc3)n2)cc1Cl
inactive: [1] 34.5% | [2] 15.2% | [3] 27.8% | [4] 34.7% | [5] 30.6% | [6] 32.2%

CN(C)c1ccc2[nH]cc(C(=O)O)c(=O)c2c1
inactive: [1] 4.15% | [2] 6.6% | [3] 10.3% | [4] -1.05% | [5] 28.8% | [6] 7.35%

CC1CCC(O)CC1C (stereo not given)
inactive: [1] -17.9% | [2] -24.6% | [3] -57% | [4] 27.2% | [5] -33.6% | [6] -10.1%

CN(C)c1ccc(C=C(c2ccc(N)cc2)c2ccc(N)cc2)cc1
inactive: [1] 9.25% | [2] -1.05% | [3] 24.3% | [4] -0.6% | [5] 52.4% | [6] 20.6%

C[N+]1(C)CCCC(OC(=O)C(O)(c2ccccc2)c2ccccc2)C1 (stereo not given)
inactive: [1] 38% | [2] 10.1% | [3] 15.6% | [4] -18.9% | [5] 13.6% | [6] 27.7%

CCCC(CCC(C)=O)[N+](=O)[O-] (stereo not given)
inactive: [1] -9.05% | [2] -3.15% | [3] -8.85% | [4] -14.2% | [5] 1% | [6] 12%

Cc1c(O)c([N+](=O)[O-])cc2c1OCOC2
inactive: [1] 3.8% | [2] 11.6% | [3] -3.15% | [4] -9.4% | [5] -17.5% | [6] 0%

Cc1ccc(S(=O)(=O)NC(CCC(=O)NN)C(=O)NN)cc1 (stereo not given)
inactive: [1] 9.55% | [2] 7.2% | [3] -15.2% | [4] 5.95% | [5] -1.8% | [6] -43.4%

O=C1NCC2(CCN(CC3COc4ccccc4O3)CC2)N1c1ccccc1 (stereo not given)
inactive: [1] -23.3% | [2] -18.2% | [3] -21% | [4] -2.95% | [5] -3.2% | [6] -34.5%

COn1nnc2c([N+](=O)[O-])cccc21
inactive: [1] 18.8% | [2] -6% | [3] -3.15% | [4] -22.9% | [5] -16.4% | [6] 5%

FC(F)(F)c1cccc(N=Cc2ccc(C=Nc3cccc(C(F)(F)F)c3)cc2)c1
inactive: [1] 10.4% | [2] -9.2% | [3] 13.3% | [4] 7.6% | [5] -9% | [6] 1.35%

O=C(Cl)c1ccc2c(c1)C(=O)NC2=O
inactive: [1] -6.55% | [2] -12.1% | [3] -19.4% | [4] 8.95% | [5] -5.95% | [6] -16.4%

O=[N+]([O-])c1ccc(C=C2C=c3ccccc3=C2)cc1
inactive: [1] 5.8% | [2] 1.1% | [3] -14.4% | [4] -28.9% | [5] 5.3% | [6] 7.3%

Nc1ccc(-c2csc(Nc3ccnc4cc(Cl)ccc34)n2)cc1
inactive: [1] -1.75% | [2] -5.4% | [3] 4.25% | [4] -7.85% | [5] 18.9% | [6] 7.6%

CCC/C=C(\CC)COC(=O)Nc1ccccc1
inactive: [1] -1.15% | [2] -19.6% | [3] -9.55% | [4] -47.9% | [5] -31.1% | [6] -1.75%

COc1ccc(CCNC(=O)CCc2ccccc2CO)cc1OC
inactive: [1] 15.8% | [2] 13.9% | [3] -36.9% | [4] -5.9% | [5] -39.2% | [6] -5.9%

CC(C)CCCC(C)C1CCC2(C)C3=C(CCC12C)C1(C)Cc2cnn(-c4ccccc4)c2C(C)(C)C1CC3 (stereo not given)
inactive: [1] -6.4% | [2] -6.05% | [3] -6.65% | [4] -12.8% | [5] -2.85% | [6] -17.4%

CC1C2CC(CC2O)C1(C)C (stereo not given)
inactive: [1] 11.3% | [2] 16.6% | [3] 18.1% | [4] 24.4% | [5] 6.3% | [6] 15.9%

CC1=Nc2ccccc2NC2(C1)C(C1COC(C)(C)O1)OC1OC(C)(C)OC12 (stereo not given)
inactive: [1] 9.95% | [2] 13.8% | [3] 20.3% | [4] 21.5% | [5] 2.1% | [6] 17.9%

CCCCN(CCCC)C(=Nc1ccccc1)N(CCCC)CCCC
inactive: [1] -13.2% | [2] -3.4% | [3] -23.8% | [4] 10% | [5] -38.9% | [6] -15.3%

Clc1ccc(SCc2csc(-c3ccc(Cl)cc3)n2)cc1
inactive: [1] -27.5% | [2] -41.8% | [3] -19.1% | [4] -27.8% | [5] -6.8% | [6] -29.8%

CC(=O)OC(C)C(=O)C1c2cccc(O)c2C(=O)c2c(O)cc(C)cc21 (stereo not given)
inactive: [1] 35.6% | [2] 19.1% | [3] 19.9% | [4] 31.4% | [5] 23.9% | [6] 26.6%

CC(=O)Nc1ccc(N(C)C)cc1Cl
inactive: [1] -24.6% | [2] -17.2% | [3] -13.7% | [4] -17.1% | [5] -1.8% | [6] -16.1%

COc1ccc(N2C(=O)C(C)SC23C(=O)Nc2ccccc23)cc1 (stereo not given)
inactive: [1] 13.6% | [2] 20.4% | [3] 5.75% | [4] 2.5% | [5] 4.75% | [6] 18.8%

CN(C)c1ccc(/C=N/NC(=O)c2ccccc2NC(=O)c2ccccc2)cc1
inactive: [1] -1.65% | [2] -20.3% | [3] -11.6% | [4] -19.8% | [5] 14.9% | [6] 3.4%

CC(C)=CC1C(CBr)C1(C)C (stereo not given)
inactive: [1] 2.3% | [2] -15.2% | [3] -12.2% | [4] -26.2% | [5] -10.1% | [6] -11%

NNC(=S)NNc1ccccc1
inactive: [1] 12.2% | [2] 42.4% | [3] 56.1% | [4] -2.65% | [5] 20.4% | [6] 42.7%

COc1ccccc1NC(=O)c1nc2ccc([N+](=O)[O-])cc2nc1C
inactive: [1] 21.4% | [2] 19.1% | [3] 1.65% | [4] 15.4% | [5] 33.9% | [6] 20.4%

Nc1ccccc1N=Cc1cc(F)ccc1[N+](=O)[O-]
inactive: [1] 0.05% | [2] 4.4% | [3] 28.2% | [4] -48.9% | [5] 4.4% | [6] 1.35%

Cc1ccc(C)c(NC(=O)NC(C)C)c1
inactive: [1] -0.6% | [2] 0.5% | [3] 5.45% | [4] -25.6% | [5] -5.3% | [6] -0.35%

[O-][n+]1onc2c1/C(=N/O)CCC2
inactive: [1] -17.2% | [2] 4.6% | [3] -14.3% | [4] -2.3% | [5] -4.1% | [6] 11.7%

N#Cc1c(=O)[nH]c(=O)n2c1[nH]c1ccccc12
inactive: [1] 14.7% | [2] 19.3% | [3] 11.9% | [4] -32.4% | [5] 12.1% | [6] 8.15%

O=C(OC1OC(COCc2ccccc2)C(OCc2ccccc2)C1OCc1ccccc1)c1ccc([N+](=O)[O-])cc1 (stereo not given)
inactive: [1] 25.2% | [2] -12.2% | [3] 16.2% | [4] -26.1% | [5] -5.3% | [6] -1.35%

CCCCOCCOC(=O)C(C)O (stereo not given)
inactive: [1] 18.9% | [2] 13.7% | [3] 11.9% | [4] 6.6% | [5] -1% | [6] 6.4%

CCOC(=O)C(Cc1ccccc1C)(NC(C)=O)C(=O)OCC
inactive: [1] 6.65% | [2] -0.25% | [3] 7.35% | [4] 4.1% | [5] 1.4% | [6] -11.2%

Cc1cccc(C2=N/C(=C\c3ccc4c(c3)OC(O)O4)C(=O)O2)c1 (stereo not given)
inactive: [1] -1.9% | [2] 6.55% | [3] 4.95% | [4] 3.55% | [5] 7.05% | [6] -16.4%

CC(=O)Nc1ccc(/C=C(\NC(=O)c2ccccc2)C(=O)NNS(=O)(=O)c2ccc(C)cc2)cc1
inactive: [1] 21.6% | [2] 17.7% | [3] -9.3% | [4] -5.5% | [5] -4.2% | [6] 21.4%

CC(=O)Nc1cnc2ccccc2c1
inactive: [1] 9.65% | [2] -0.4% | [3] 7.1% | [4] -2.8% | [5] 4.6% | [6] -15.7%

CC(C)(C)N/N=C(\C(=O)Nc1cccc(Cl)c1)C1C(=O)Nc2ccccc2S1=O (stereo not given)
inactive: [1] -31.1% | [2] -43.8% | [3] -24.6% | [4] 10.7% | [5] -11.2% | [6] 8.75%
